Source: PubChem BioAssay
Shown are actives, neighbours in structure and some others; about 7.9% of the full set was active somewhere.
KB-3-1 cytotox = KB-3-1 parental cell cytotoxicity; 400,000 tested, 1.4% active; Potency, µM (titrated, usually from 46.1 µM), hits mostly cytotoxic; KB-3-1 viability, CellTiter-Glo ATP luminescence, 72 h; further: on the % scale 0 is the no-effect control and ±100 the full control effect; nearly all actives have a fitted effect of over 60% in size
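Multi-concentration cytotoxicity screen in KB-3-1 cells grown in DMEM lacking phenol red with 10% FBS. After 72 h at 37 °C with compound, ATP-dependent luminescence was recorded.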
KB-V1 MDR tox = kills drug-selected multidrug resistant KB-V1 cells; KB-V1 MDR cells viability, CellTiter-Glo, 72 h; Potency, µM (doses to about 46.1 µM), usual class: cytotoxic; 400,000 tested, 3.4% active; further: on the % scale 0 is the no-effect control and ±100 the full control effect; nearly all actives have a fitted effect of over 60% in size
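qHTS viability screen in drug-selected KB-V1 MDR cells: 72 h compound treatment at 37 degrees C, ATP luminescence end point.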
HT1080 IDH1KD tx = HT-1080 IDH1 knockdown cell toxicity (counter line); HT-1080 IDH1 knockdown viability, ATP luminescence, 48 h; Potency, µM (top dose mostly 46.1 µM), inactives show at the highest dose activity, negative = toxicity, usual class: cytotoxic; 360,000 tested, 2% active; AID 686971;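 further: 0% = DMSO wells and -100% = cell-free medium wells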
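IDH1KD HT-1080 cells, 750/well, RPMI + 5% FBS; compound pinned after 2 h settling; 48 h, 37 °C; CellTiter-Glo luminescence; % activity normalised to DMSO and no-cell wells; curves fitted, classed by r2 and efficacy.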
HT1080NT lethal = kills 2HG-producing HT-1080-NT fibrosarcoma cells; HT-1080-NT fibrosarcoma viability, CellTiter-Glo ATP luminescence, 48 h; Potency, µM (top dose mostly 46.1 µM), for the others: top-dose activity, negative = less viability, actives largely listed as cytotoxic; 360,000 tested, 1.6% active;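 further: NT is the 2HG producing partner of a matched IDH1 knockdown line; 0% = DMSO-treated cells and -100% = media-only wells without cells; nearly all actives have a fitted effect of over 55% in size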
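HT-1080-NT fibrosarcoma cells (2HG-overproducing), 750 cells/well in RPMI with 5% FBS, dosed after 2 h and incubated 48 h at 37C. CellTiter-Glo luminescence normalized to DMSO and no-cell wells; concentration-response curves fitted and classed.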
SW480 rereplic = induces DNA re-replication in SW480 colon adenocarcinoma cells; SW480 DNA re-replication, Hoechst DNA content imaging, 48 h; Potency, µM (series often up to 46.1 µM), without a hit: at the highest dose re-replication activation, usual class: activators; 340,000 tested, 1.8% active; AID 624297; further: % of control where 0% means no effect; nearly all actives have a fitted effect of over 55% in size
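SW480 cells exposed to compounds for 48 hr at 37 C, 5% CO2, then Hoechst-stained 40 min. Nuclear DNA content imaged by fluorescence scanning (405 nm excitation, 500-530 nm emission); re-replication scored as increased high-intensity nuclei.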
MCF10A rerep = DNA re-replication induction in MCF 10a cells. MCF 10A DNA re-replication, Hoechst nuclear intensity, 48 h. Potency, µM (highest dose often 46.1 µM), for the others: at the top dose activity, positive = re-replication, actives largely listed as activators. 350,000 tested, 2.9% active; further: % of control where 0% means no effect; nearly all actives have a fitted effect of over 50% in size
Numbers without * were called inactive; i = inactive; ? = inconclusive; nt = no result given. The call rests on the fitted dose curve; in most records, active means well fitted curve in the direction sought with a large enough effect; inconclusive means small, poorly fitted or top-dose-only effect, or another doubt; inactive means no such curve, though single readings can be large; an effect the other way counts as inactive or inconclusive. Potency means the concentration at half of the fitted maximal effect.

SMILES	KB-3-1 cytotox	KB-V1 MDR tox	HT1080 IDH1KD tx	HT1080NT lethal	SW480 rereplic	MCF10A rerep
CC[C@@H](NCCCn1ccc(NC(=O)OCc2ccccc2)nc1=O)c1ccccc1	i	i	-21%	-4%	nt	nt
CCc1cccc(NC(=O)Cn2c(=O)n(CCC(=O)NCc3ccccc3Cl)c(=O)c3sccc32)c1	i	i	nt	nt	nt	nt
CCOc1ccc(CCNC(=O)Cn2ccc3cc(S(=O)(=O)N4CCCCCC4)ccc32)cc1	i	i	nt	nt	nt	nt
CCN(CC)CCOC(=O)c1ccc(NC(=O)c2cc3c(s2)-c2ccccc2OC3)cc1	i	i	nt	nt	nt	nt
CCOC(=O)c1c(-c2ccccc2)oc2ccc(N(C(C)=O)S(=O)(=O)c3cc(C)ccc3C)cc12	i	?	nt	nt	nt	nt
CCOC(=O)Nc1ccc2nc(Sc3ccc(Cl)cc3)sc2c1	i	i	?	?	16µM*	?
Cc1ccc(NC(=O)C(Cc2c[nH]c3ccccc23)NC(=O)OCC(C)C)cc1 (stereo not given)	i	i	nt	nt	nt	nt
O=C(Nc1nc(-c2cccs2)cs1)c1ccco1	?	?	-2%	-1%	-5%	?
Cc1cc(C)n(-c2nc3ccccc3nc2N2CCN(C(=O)c3ccc(Cl)cc3)CC2)n1	i	i	?	-26%	21µM*	1.8µM*
O=C(CSC1=Nc2ccccc2C2CC=NN12)Nc1ccc(F)cc1Cl (stereo not given)	i	?	-8%	-6%	8%	?
O=C(Nc1cccc(Cl)c1)N(Cc1nc2ccccc2c(=O)[nH]1)Cc1cccs1	i	16µM*	-11%	-3%	-4%	4%
CC1CC2=C(NC(=S)NC2c2ccc(F)cc2)/C(=C/c2ccc(F)cc2)C1 (stereo not given)	i	i	?	10µM*	?	-1%
Cc1ccc(C(=O)c2cn(Cc3ccccc3)c3nc(C)ccc3c2=O)cc1	i	i	nt	nt	nt	nt
CC(O)(c1ccccc1)[N+]1(CC(=O)c2ccccc2)C=CC=C1 (stereo not given)	i	i	nt	nt	nt	nt
NCC[C@H](O)C(=O)N[C@@H]1C[C@H](N)[C@@H](O[C@H]2O[C@H](CN)CC[C@H]2N)[C@H](O)[C@H]1O[C@H]1O[C@H](CO)[C@@H](O)[C@H](N)[C@H]1O	nt	nt	nt	nt	0%	2%
CCOc1ncccc1C(=O)N1CCN(c2cccc(C)c2C)CC1	1µM*	?	0.18µM*	0.18µM*	0.73µM*	?
CN(C)C(CNS(=O)(=O)c1ccc(Cl)cc1F)c1ccco1 (stereo not given)	i	18µM*	0%	-4%	-1%	3%
CN(C)CCCN(C(=O)/C=C/c1cccs1)c1nc2c(F)cccc2s1	?	?	?	?	?	26µM*
COc1ccc(C(=O)Nc2ccc(NC(=O)c3ccco3)cc2)cc1	i	i	?	?	9.2µM*	-14%
CCCc1nnc(NC(=O)Cc2coc3ccc(C(C)C)cc23)s1	i	i	nt	nt	nt	nt
Cc1cc(C)n(-c2nc3ccccc3nc2N2CCOCC2)n1	i	i	2%	4%	-3%	-2%
O=C(Nc1nc(COc2ccccc2)cs1)C12CC3CC(CC(C3)C1)C2	i	i	?	6.3µM*	-3%	8.2µM*
Oc1cc2c(cc1O)[C@@H](c1ccccc1)CNCC2	i	i	?	?	19%	18µM*
Cc1ccccc1CS(=O)(=O)CCC(=O)NCCN1CCN(c2cccc(Cl)c2)CC1	i	10µM*	-3%	-1%	-124%	0%
COCc1[nH]nc2c1C(c1ccc(OC)c(OC)c1)C(C#N)=C(N)O2 (stereo not given)	i	i	7%	6%	-6%	-4%
Cc1cccc(-n2c3nc(=O)n(C)c(=O)c-3cc3ccc(Cl)cc32)c1C	i	i	nt	nt	nt	nt
C(=N\NC1=Nc2cccc3cccc1c23)/c1cccnc1	i	16µM*	-13%	-18%	0%	?
CSCCC(NC(=O)COc1ccccc1)C(=O)N(C)CC(=O)Nc1ccc(Cl)cc1 (stereo not given)	i	3.7µM*	-8%	-11%	5%	5%
